{"source": "PubChem BioAssay AID651813", "about": "(National Center for Advancing Translational Sciences (NCATS), 2012)", "note": "In all, about 2,100 compounds went through this assay and about 1,100 (52%) were called active. Inconclusive results (about 27%) are left out. So high a share suggests a set chosen from earlier hits. The list shows a part of the results. Values without a mark were called inactive. Calls follow the shape of the dose curve; as a rule, active = well fitted inhibition curve with a large enough effect; inconclusive = small, poorly fitted or top-dose-only effect; inactive = no such curve, though single readings can be large or run the other way. Potency is read from the fitted curve at half-maximal effect.", "data": [{"biological_target": "DNA dC->dU-editing enzyme APOBEC-3G (Homo sapiens) (UniProt Q9HC16)", "sequence (Q9HC16 whole entry, looked up)": "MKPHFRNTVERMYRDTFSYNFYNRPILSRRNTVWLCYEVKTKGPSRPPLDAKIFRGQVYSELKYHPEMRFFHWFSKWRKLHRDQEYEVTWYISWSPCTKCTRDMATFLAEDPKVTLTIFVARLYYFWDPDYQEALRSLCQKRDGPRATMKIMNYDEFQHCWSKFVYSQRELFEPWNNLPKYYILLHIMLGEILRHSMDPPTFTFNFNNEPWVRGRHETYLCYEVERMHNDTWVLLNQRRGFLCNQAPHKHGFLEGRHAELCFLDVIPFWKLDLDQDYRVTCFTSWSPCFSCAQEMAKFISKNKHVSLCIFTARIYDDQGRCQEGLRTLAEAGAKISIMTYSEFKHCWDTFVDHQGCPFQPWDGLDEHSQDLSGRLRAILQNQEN", "experiment": "qHTS for inhibitors of Vif-A3G interactions: Cherry picks counterscreen;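 also: hits raise yellow fluorescence by blocking Vif-driven A3G-eYFP degradation; nearly all actives have a fitted effect of over 70% in size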;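 as to max response: max response given as percent of control signal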", "settings": "HeLa A3G-eYFP + Vif (tagged APOBEC3G with the HIV-1 protein that degrades it), eYFP fluorescence, 24 h", "outline": "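HeLa cells stably expressing A3G-eYFP and Vif were treated for 24 h at 37 deg C with compounds at several concentrations; yellow fluorescence (Ex 488 nm, Em 500-530 nm) read by Acumen Explorer, MG132 as positive control.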", "units": {"max response": "%"}, "values": [{"smiles": "Cc1cccc(-c2noc(-c3ccc(NCc4ccco4)c([N+](=O)[O-])c3)n2)c1", "Potency": "20.6 µM (active)"}, {"smiles": "Cc1ccc(NC(=S)Nc2ccccn2)c(C)c1", "max response": -5.64}, {"smiles": "CCCN1C(=O)/C(=C/C=C2\\N(CC)c3ccccc3C2(C)C)SC1=S", "Potency": "1.58 µM (active)"}, {"smiles": "CC1(C(=O)NCc2cccs2)Cc2c(-c3ccc(C(N)=O)cc3)ccnc2O1", "note": "(configuration not stated)", "Potency": "9.94 µM (active)"}, {"smiles": "CN(C)c1ccc(/C=C/c2nccc3ccccc23)cc1", "Potency": "13 µM (active)"}, {"smiles": "CCC(C)Sc1cccc(-c2nc3cc(C)ccn3c2NC2CCCCC2)c1", "note": "(configuration not stated)", "max response": 18.8}, {"smiles": "COc1cc(N2CCCC2)c(OC)cc1/C=C(/C#N)c1ccc(Br)cc1", "Potency": "1.64 µM (active)"}, {"smiles": "O=C(/C=C/c1ccco1)N1CCc2ccccc21", "max response": -19.9}, {"smiles": "CCN(C)c1ccc(/C=C/c2ccnc3ccccc23)cc1", "Potency": "18.4 µM (active)"}, {"smiles": "COc1cc(NC(=O)c2ccco2)c(C(=O)OCC(=O)c2c[nH]c3ccccc23)cc1OC", "max response": -2.18}, {"smiles": "CCCCCCn1c(=O)[nH]c2nc3cc(N)ccc3nc2c1=O", "max response": 36.1}, {"smiles": "COc1cc(C(=O)N2CC(=O)Nc3ccccc32)cc(OC)c1OC", "Potency": "17.7 µM (active)"}, {"smiles": "C=CCN1C(=O)/C(=C2/Sc3ccc(OC)cc3N2CC)SC1=S", "Potency": "11.6 µM (active)"}, {"smiles": "CC(C)n1cc(NC(=O)c2cc(-c3ccccc3)on2)cn1", "Potency": "5.59 µM (active)"}, {"smiles": "NC(=O)c1ccc(Cn2c(C(=O)c3cc(Cl)c(N)c(Cl)c3)c3ccccc3[n+]2[O-])cc1", "Potency": "11.2 µM (active)"}, {"smiles": "N#C/C(=C\\c1ccc(-c2ccc(C(=O)O)cc2)o1)c1nc2ccccc2[nH]1", "Potency": "4.61 µM (active)"}, {"smiles": "COc1ccc(C(=O)C[n+]2cccc3cc(Cl)ccc32)cc1", "Potency": "16.4 µM (active)"}, {"smiles": "COc1ccc(NC(=O)c2cccc3ccccc23)cc1", "Potency": "15.8 µM (active)"}, {"smiles": "COc1ccccc1CCC(=O)Nc1ccc2c(c1)c(=O)n(C)n2Cc1ccc(F)cc1", "Potency": "17.7 µM (active)"}, {"smiles": "CCCCOc1nc2ccccc2nc1NS(=O)(=O)c1ccc(F)cc1", "max response": -6.51}, {"smiles": "CCOC(=O)c1cc(-c2ccccc2)sc1NC(=S)Nc1cc(C)ccn1", "Potency": "18.4 µM (active)"}, {"smiles": "Cc1cc(C)c[n+](-c2nc3ccccc3nc2[N-]S(=O)(=O)c2ccc(Br)s2)c1", "Potency": "23.1 µM (active)"}, {"smiles": "CCS(=O)(=O)Nc1cccc(C2=NN(C(=O)c3ccco3)C(c3ccco3)C2)c1", "note": "(configuration not stated)", "Potency": "14 µM (active)"}, {"smiles": "CNC(=O)C(Sc1nc(C)nc2c1oc1ccccc12)C(C)=O", "note": "(configuration not stated)", "max response": -16.6}, {"smiles": "Cn1c(/C=C/c2ccc([N+](=O)[O-])o2)nc2ccccc2c1=O", "Potency": "14.6 µM (active)"}, {"smiles": "O=C(/C=C/c1ccc([N+](=O)[O-])o1)NNC(=O)c1ccc(F)cc1", "Potency": "7.9 µM (active)"}, {"smiles": "C=CCN1C=CC(=C/C=C(/C#N)C(=O)OCC)C=C1", "Potency": "3.66 µM (active)"}]}]}
